Bioassay records from PubChem BioAssay.
A selection: hits, their analogues and other compounds. The true share with any hit is near 4.9%.
PP1 counter = PP1-alpha phosphatase inhibitors, primary screen, counter-screen for PP5 inhibitor project, biochemical, fluorescence, OMFP substrate, single point; purified PP1alpha; actives 0.9% (n = 320,000); Serine/threonine-protein phosphatase PP1-alpha catalytic subunit (Homo sapiens), P62136; inhibition, % at 6.7 µM;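 active = inhibition above the mean inhibition of all tested compounds plus 3 SD, computed separately for each screening campaign, cut at about 15% in these data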
PP5 primary = PP5 phosphatase inhibitors, primary screen, biochemical, fluorescence; purified PP5c, OMFP substrate fluorescence; inhibition, % at 6.7 µM; actives 0.18% (n = 320,000); AID 1987, 2009;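 active = inhibition above the campaign's mean inhibition across all tested compounds plus 3 SD, cut at about 9.5% in these data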;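 note: 0% = DMSO only and 100% = 100 µM cantharidin control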
Target sequence (P53041 whole entry, looked up): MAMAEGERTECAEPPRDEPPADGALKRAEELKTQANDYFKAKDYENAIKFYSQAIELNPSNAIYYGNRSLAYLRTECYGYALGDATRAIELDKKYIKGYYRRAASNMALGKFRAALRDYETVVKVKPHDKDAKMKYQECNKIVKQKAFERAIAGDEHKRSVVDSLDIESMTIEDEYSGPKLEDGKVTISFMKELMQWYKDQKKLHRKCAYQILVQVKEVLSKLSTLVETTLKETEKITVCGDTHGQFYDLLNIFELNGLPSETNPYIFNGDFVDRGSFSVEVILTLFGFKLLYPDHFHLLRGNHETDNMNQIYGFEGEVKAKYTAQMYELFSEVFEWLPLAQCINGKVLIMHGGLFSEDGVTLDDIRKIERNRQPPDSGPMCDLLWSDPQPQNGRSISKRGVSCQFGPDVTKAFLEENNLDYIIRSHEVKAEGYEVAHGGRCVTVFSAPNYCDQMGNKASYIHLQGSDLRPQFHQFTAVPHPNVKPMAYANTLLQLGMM
Mdm2-MdmX inh = inhibitors of human Mdm2-MdmX association, primary screen, cell-based, luminescence, split luciferase, SaOS-2, uHTS; Protein Mdm4 (Homo sapiens) + E3 ubiquitin-protein ligase Mdm2 (Homo sapiens), …; SaOS-2 split-luciferase Mdm2/MdmX complementation; inhibition, % at 8 µM; actives 3% (n = 330,000);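 active = inhibition of at least 50% at 8 µM in the primary screen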
CSC inhib = cancer stem cell viability inhibitors, primary screen, luminescence. cancer stem cell-like cells viability. inhibition, % at 7.5 µM. actives 1.1% (n = 300,000). AID 2717, 2010; in the data active = inhibition above about 75%; inconclusive = no clear call, values can overlap the other calls; tested in HMLE shEcad cells
Calb FLC = C. albicans growth inhibition with fluconazole, primary screen, CaCi-2 strain, Alamar Blue fluorescence; C. albicans CaCi-2 (fluconazole-resistant clinical isolate) + fluconazole, 48 h; growth inhibition, % (test concentration not listed); actives 0.57% (n = 300,000); AID 1979, 2009;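 active = growth inhibition above about 58% in most replicates, limit read from the data, passing the limit was not always enough; inconclusive = exactly half the replicates above a set limit; inactive = most replicates below a set limit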;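 note: all wells also contain fluconazole at 8 µg/ml as a sub-toxic cotreatment; 0% = median of DMSO wells and 100% = median of geldanamycin control wells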
Beta cell apopt = inhibitors of cytokine-induced beta cell apoptosis, primary screen, luminescence; INS-1E cytokine-induced death, ATP luminescence, 48 h; percent of positive-control rescue, neutral wells zero; actives 0.8% (n = 300,000); protection from apoptosis, % (no concentration beside the values);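 active = Every replicate reaches about 75%, or at least half do and their mean reaches it too, limit read from the data; inconclusive = At least half of replicates reach the limit but their mean does not; inactive = Under half of replicates reach the limit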;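 note: 0% = cytokine-treated negative control wells and 100% = positive control rescue; higher means more ATP so stronger rescue from cytokine killing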
Mdm2 MdmX conf = Mdm2-MdmX complex disruptors, retested hits, confirmation, luminescence, single concentration; shares compounds with Mdm2-MdmX inh; Mdm2-MdmX binding, luminescent assay; inhibition, % at 8 µM; actives 55% (n = 10,000); AID 489028, 2010; in the data active = inhibition above about 40%
FLuc counter = full-length luciferase signal inhibition, confirmation, counter-screen for Mdm2/MdmX interaction inhibitor project, cell-based, single concentration, SaOS-2. inhibition, % at 8 µM. shares compounds with Mdm2-MdmX inh. actives 77% (n = 6,200). SaOS-2 full-length luciferase counterscreen, luminescence. AID 504607, 2011;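 active = mean inhibition at 8 µM reaching about 37%, which flags the compound as non-specific, limit read from the data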;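 note: p53-null SaOS-2 cells with luciferase driven by a doxycycline-inducible promoter; compound on cells about two nights before reading with doxycycline added after day one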
Starred values were filed as active, the others as inactive; ? = inconclusive; . = no result given.

SMILES | PP1 counter | PP5 primary | Mdm2-MdmX inh | CSC inhib | Calb FLC | Beta cell apopt | Mdm2 MdmX conf | FLuc counter
CCN(CC)CCN(C(=O)c1cc2ccccc2cc1OC)c1nc2ccc(OC)cc2s1 | 11 | 5 | 51* | 34 | 80* | 6 | 25 | .
CCC(C)Sc1nnc(NC(=O)c2ccco2)s1 (stereo not drawn) | -6 | 1 | . | -10 | -2 | -3 | . | .
COc1ccc(S(=O)(=O)Nc2cc3c4c(c2)CCN4C(=O)CC3)cc1OC | -3 | -4 | -3 | -1 | 12 | -5 | . | .
CCC(=O)Nc1cccc(C(=O)OCc2cccc([N+](=O)[O-])c2)c1 | . | . | . | . | -6 | . | . | .
Cc1ccccc1OCC(=O)Nc1ccccc1N1CCOCC1 | -1 | 3 | 50* | 17 | -3 | 2 | 8 | .
COc1ccccc1N1CCN(Cc2ccc(O)c3ncccc23)CC1 | 15* | 2 | 77* | . | -6 | 139* | 67* | 21
O=C(COc1ccc2ccccc2c1)NNC(=O)Cc1ccccc1 | 1 | 1 | . | 4 | 0 | -3 | . | .
COc1cc(OC)cc(-c2sc3ccc(OC)cc3c2-c2ccc(OCCN3CCCCC3)cc2)c1 | . | . | 63* | . | . | . | 19 | .
Cc1cc(C)nc(NC(=S)Nc2ccc(Br)cc2Cl)c1 | -4 | -2 | 51* | -13 | -2 | -1 | -6 | .
Cc1cc(Nc2ccc(Cl)cc2)nc(NCc2ccccc2)n1 | 17* | 8 | 63* | 39 | ? | 16 | 42* | 75*
Cc1cc(C(=O)COC(=O)c2cccc(NS(C)(=O)=O)c2)c(C)n1CC1CCCO1 (stereo not drawn) | . | . | 70* | -26 | . | -1 | 74* | 97*
Nc1c(N=Nc2cccc(Cl)c2)c(=O)[nH]n1-c1ccccc1 | -1 | -1 | 56* | -4 | -4 | 1 | -51 | .
COc1cc(C(=O)Nc2nc(-c3cccs3)cs2)cc(OC)c1OC | 1 | 3 | 76* | . | 37 | . | 28 | .
CCOc1ccc(/C=N/NC(=O)COc2ccccc2-c2ccccc2)cc1 | -1 | 1 | 51* | 78* | -21 | 3 | 44* | 52*
CCCCC(CCCC)=N/N=C/c1c(O)n(CC)c2cc(C3=NNC(=O)CC3)ccc12 | 6 | 2 | 58* | -17 | -1 | 19 | 9 | .
Cc1cc2ncn(/N=C/c3ccc([N+](=O)[O-])s3)c2cc1C | 5 | 7 | . | 19 | -6 | 50 | . | .
CCOc1ccccc1-n1c(SCC(=O)Nc2ccc(CC)cc2)nc2n[nH]c(C)c2c1=N | -2 | 0 | 93* | 0 | -2 | 13 | 11 | .
c1ccc(-c2oc3ncnc(NCCCN4CCOCC4)c3c2-c2ccccc2)cc1 | 7 | 1 | 16 | 25 | -4 | -5 | . | .
COc1cccc(CNCCc2c[nH]c3ccccc23)c1OCc1ccccc1 | 2 | 2 | 54* | 26 | -1 | 15 | 25 | .
Nc1ccc2c(c1)OC1(CCCCC1)O2 | . | . | . | . | 4 | . | . | .
Cc1cc(NC(=O)COC(=O)c2ccccc2S(=O)(=O)N(C)c2ccccc2)no1 | 6 | -1 | 96* | 27 | -1 | -10 | 72* | 43*
Fc1ccccc1-c1nc(NCc2ccccc2)c2ccccc2n1 | 1 | 3 | 12 | 12 | 6 | 11 | . | .
N#CC1(NC(=O)Cn2ncc(Cl)c(Cl)c2=O)CCCCC1 | 1 | 3 | 98* | -9 | . | -13 | 83* | 30
O=c1c2cnn(-c3ccccc3)c2ncn1Cc1ccco1 | 0 | 1 | 13 | 0 | -6 | -3 | . | .
O=C(O)C1CCCCC1C(=O)NCc1ccc(Cl)c(Cl)c1 (stereo not drawn) | 3 | 0 | 14 | -4 | 27 | -3 | . | .
SMILES | PP1 counter | PP5 primary | Mdm2-MdmX inh | CSC inhib | Calb FLC | Beta cell apopt | Mdm2 MdmX conf | FLuc counter
NC(=O)C1(N2CCCCC2)CCN(C(=S)Nc2ccc(S(N)(=O)=O)cc2)CC1 | -3 | 0 | 19 | -7 | -8 | -11 | . | .
O=C(Nc1cccnc1N1CCOCC1)c1cccs1 | -2 | -1 | 6 | -2 | 0 | -2 | . | .
COc1ccc2nc(Cl)c(C#N)cc2c1 | -3 | 3 | 2 | -7 | -14 | 1 | . | .
Cc1ccc(-c2cc3onc(-c4ccccc4)c3c(=O)n2C)cc1 | 1 | 0 | 73* | 20 | . | 16 | 74* | 103*
Cc1noc(C)c1C(=O)NNc1ccc(C(C)C)cc1 | -2 | -2 | -12 | 59 | 2 | -1 | . | .
COc1ccc(C(=O)NCCN2CCOCC2)c(OC)c1 | 1 | -1 | -3 | -8 | -19 | -7 | . | .
O=C1NC[C@H](c2ccccc2)OC(=O)[C@@H](Cc2ccc(F)cc2)CC/C=C/C[C@@H]1CC(=O)N(CCO)Cc1ccccc1 | . | . | 7 | -5 | . | 0 | . | .
Cc1cc(NC(=O)CSc2ccccc2)no1 | 9 | 1 | 8 | -1 | -5 | -9 | . | .
Cc1nn(-c2cc(N3CCCCC3)ccc2N)c(=O)c2ccccc12 | -1 | 0 | -4 | -13 | -3 | 3 | . | .
COc1ccc(CNCCC(c2ccc(OC(C)C)cc2)c2ccccc2OC)cc1 (stereo not drawn) | 13 | 2 | 97* | 103* | 15 | ? | 54* | 68*
CS(=O)(=O)c1nc([N+](=O)[O-])nn1CCCc1ccccc1 | -2 | 0 | 55* | 54 | -1 | -78 | 19 | .
CCc1nnc(NC(=O)CSc2nnc(Cc3cc(=O)[nH]c(=O)[nH]3)n2-c2cccc(OC)c2)s1 | -5 | 3 | 18 | -2 | -8 | -2 | . | .
COc1ccccc1-c1cn[nH]c1-c1ccc(OCc2ccccc2)cc1O | 0 | 1 | 13 | 34 | -1 | -2 | . | .
O=C(Nc1ccc2snnc2c1)Nc1cccc2ccccc12 | 0 | 0 | 67* | 29 | -5 | 41 | 20 | .
CC12CC(c3ccccc3O1)N(C(=O)c1ccco1)C(=S)N2c1ccccc1 (stereo not drawn) | -1 | 8 | 63* | 0 | 6 | -1 | 9 | .
